# Data as given in PubChem BioAssay (NCATS).
# Inconclusive results are not listed. Values without a mark were called inactive. Calls of active or inactive are those of the source. The call rests on the fitted dose curve; in most records, active means well fitted inhibition curve with a large enough effect; inconclusive means small, poorly fitted or top-dose-only effect; inactive means no such curve, though single readings can be large or run the other way. Where a SMILES comes first, the peptide text is derived from it.
# Test system: Zika virus NS2B-NS3 protease (unlinked complex)
# Test: Primary screen GU Rhodamine qHTS for Zika virus inhibitors: Unlinked NS2B-NS3 protease assay (AID 1347159); further: nearly all actives have a fitted effect of over 60% in size
# Details: Recombinant ZIKV NS2B-NS3 protease, Rhodamine110 substrate fluorescence; series mostly up to 107 µM; activity change, negative = inhibition: at the top concentration
# Outline: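 Percent inhibition derives from the 15-min fluorescence change (ex 480, em 540 nm), normalized to no-enzyme and no-inhibitor wells. Reactions contained 25 nM NS2B-NS3 complex and 1.5 microM substrate in 10 mM Tris-HCl pH 8.0.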
# On the % scale 0 is the no-effect control and ±100 the full control effect; potency means the concentration at half of the fitted maximal effect.
SMILES,"activity change, negative = inhibition",Potency
C/C1=C\C[C@H](O[C@@H]2O[C@H](CO)[C@@H](O)[C@H](O)[C@H]2O)/C(C)=C/[C@H]2OC(=O)[C@H](C)[C@@H]2CC1,-20.7% [at 57.1 µM],–
C=C1CC2(C(=O)O)CC1CCC2C1(C)CCCC2(C)C(=O)OC(O)C21 (stereo not drawn),-4.22%,–
C=C1CCC2(OC1)OC1CC3C4CC=C5CC(O)CC(O[C@@H]6OC[C@@H](O)[C@H](O)[C@H]6O)C5(C)C4CCC3(C)C1(O)C2C (stereo partly drawn),28.3% [at 32.5 µM],–
CC1(C)CCCC2(C)C1C(O)C=C(CO)C2(O)C(=O)O (stereo not drawn),4.84%,–
CC1=CC[C@]2(C(=O)O[C@@H]3O[C@H](CO[C@@H]4O[C@H](CO)[C@@H](O[C@@H]5O[C@@H](C)[C@H](O)[C@@H](O)[C@H]5O)[C@H](O)[C@H]4O)[C@@H](O)[C@H](O)[C@H]3O)CC[C@]3(C)C(CCC4[C@@]5(C)C[C@@H](O)[C@H](O)[C@@](C)(CO)C5CC[C@]43C)C2C1C (stereo partly drawn),2.12% [at 32.5 µM],–
COc1cccc(-c2ccc([C@@H](Oc3cc(-c4ccc(C[C@H](N)C(=O)O)cc4)nc(N)n3)C(F)(F)F)cc2)c1,–,22.4 µM (active)
O=C(C1CC1)N1CC[C@@H](Cc2n[nH]c(=O)n2-c2ccc(-c3ccc4occc4c3)cc2)C1,-17.4% [at 32.5 µM],–
C=CC1(C)C=C2C(O)CC3C(C)(C(=O)O)CCCC3(C)C2CC1 (stereo not drawn),–,11.2 µM (active)
FC(F)(F)c1cc(C(F)(F)F)c2ccc3nc(-c4nnco4)cn3c2n1,-7.63%,–
C[C@H]1[C@H](C)CC[C@]2(C(=O)O)CC[C@]3(C)C(=CC[C@@H]4[C@@]5(C)C[C@@H](O)[C@H](O)[C@@](C)(CO)[C@@H]5CC[C@]43C)[C@H]12,2.82%,–
C=C1CC2[C@]3(C)C(=C(O)C(=O)[C@@]2(C)[C@]2(C(=O)OC)C(=O)C(C)OC(=O)[C@@]12C)C(C)(C)C(=O)CC3O (stereo partly drawn),4.14% [at 57.1 µM],–
CC(=O)N1c2ccccc2C2(O)CC3C(=O)NC(CC(C)C)C(=O)N3C12 (stereo not drawn),8.54%,–
C[C@@H]1CC[C@]2(C(=O)O[C@@H]3O[C@H](CO)[C@@H](O)[C@H](O)[C@H]3O)CC[C@]3(C)C(=CCC4[C@@]5(C)C[C@@H](O)[C@H](O)C(C)(C)C5CC[C@]43C)C2[C@]1(C)O (stereo partly drawn),25.6% [at 32.5 µM],–
CC(C)(O)c1ccc2c(c1)C(=O)CC1[C@](C)(CO)CCC[C@]21C (stereo partly drawn),–,31.6 µM (active)
COc1ccc(C2=CC(=O)OC2Cc2ccc(O)cc2)c(O)c1 (stereo not drawn),-8.55%,–
C=C[C@H]1[C@H](O[C@@H]2O[C@H](CO)[C@@H](O)[C@H](O)[C@H]2O)OC=C2C(=O)OCC[C@]21O,–,35.5 µM (active)
COc1cc(C(C)=O)ccc1O[C@@H]1O[C@H](CO[C@@H]2O[C@@H](C)[C@H](O)[C@@H](O)[C@H]2O)[C@@H](O)[C@H](O)[C@H]1O,0.0478% [at 57.1 µM],–
C[C@@H]1CC[C@]2(C)C(C[C@@H](O)[C@H](O)[C@]23CO3)[C@@]1(C)CCc1ccoc1 (stereo partly drawn),-9.12%,–
C=C1CC[C@H]2[C@@H](/C=C(\C)C(=O)[C@@]3(OC(C)=O)C[C@H](C)[C@H](OC(C)=O)[C@@H]3[C@H]1OC(C)=O)C2(C)C,–,7.94 µM (active)

SMILES,"activity change, negative = inhibition",Potency
O=C(c1ccc(C#Cc2cccc(F)c2)cn1)N1CC2CC2C1 (stereo not drawn),81.7%,–
O=C(O)CCc1cc2ccoc2cc1O[C@@H]1O[C@H](CO[C@@H]2OC[C@](O)(CO)[C@H]2O)[C@@H](O)[C@H](O)[C@H]1O,3.61% [at 57.1 µM],–
COC1=Cc2c(nc3n(c2=O)C(C)C(=O)NC3(O)C(C)C)OC=C1 (stereo not drawn),10.6%,–
CCCCN(CCCC)C(=O)CN1C[C@H](c2ccc3c(c2)OCO3)[C@@H](C(=O)O)[C@@H]1c1ccc(OC)cc1,–,28.2 µM (active)
COc1cc(N2CCC(N(C)C)CC2)ccc1Nc1ncc(Cl)c(Nc2ccccc2P(C)(C)=O)n1,2.56%,–
Cc1cc(Nc2ncc(Cl)c(Nc3ccccc3S(=O)(=O)C(C)C)n2)c(OC(C)C)cc1C1CCNCC1,39.4%,–
Cn1ccnc1CCOC(c1cc2nccc(C(=O)O)c2[nH]1)c1ccccc1Cl (stereo not drawn),0%,–
CC(/C=C/C1(O)C(C)(C)CC(O)CC1(C)O)OC1OC(CO)C(O)C(O)C1O (stereo not drawn),8.33% [at 57.1 µM],–
CC/C=C/CC1=C(CCCCCCCC(=O)O)CCC1=O,-19.5%,–
CCOC(=O)[C@H](CCc1ccccc1)N[C@@H](C)C(=O)N1C2CCCCC2C[C@H]1C(=O)O (stereo partly drawn),1.65%,–
CC(=O)c1c(O)cc2cccc3c2c1CC(C)(O)O3 (stereo not drawn),–,35.5 µM (active)
C=C(C)[C@@H](C)[C@H]1O[C@]23C[C@]4(CO2)C(CCC2[C@@]5(C)CC[C@H](O[C@@H]6OC[C@H](O)[C@H](O[C@@H]7O[C@H](CO)[C@@H](O)[C@H](O)[C@H]7O)[C@H]6O[C@@H]6O[C@@H](CO)[C@H](O)[C@H]6O)C(C)(C)C5CC[C@]24C)C3[C@@](C)(O)[C@@H]1OC(C)=O (stereo partly drawn),-24.2% [at 32.5 µM],–
COc1cc(C(=O)OC[C@H]2O[C@H](O[C@@]3(CO)O[C@@H](CO)[C@H](O)[C@H]3O)[C@H](O)[C@@H](O)[C@@H]2O)ccc1O,1.55% [at 57.1 µM],–
Cc1cccc(-c2[nH]c(CNc3ccccc3F)nc2-c2ccc3ncnn3c2)n1,39.4%,–
CCOC(=O)N1CCC(NCCNC(=O)c2ccccc2C)CC1,-5.93%,–
O=C(O)C[C@H](O)C[C@H](O)/C=C/c1c(C2CC2)nc2ccccc2c1-c1ccc(F)cc1,-1.54%,–
C[C@@H](O)[C@H](N)C(=O)N1CCC[C@H]1C(=O)N1CCC[C@H]1C(=O)N[C@H](C(N)=O)[C@@H](C)O (H-TPPT-NH2),-7.3% [at 19.1 µM],–
C[C@@H]1O[C@@H](O[C@H]2[C@H](O[C@H]3CC[C@@]4(C)C(CC[C@]5(C)C4CC=C4C6CC(C)(C)CC[C@]6(C(=O)O[C@@H]6O[C@H](CO[C@@H]7O[C@H](CO)[C@@H](O[C@@H]8O[C@@H](C)[C@H](O)[C@@H](O)[C@H]8O)[C@H](O)[C@H]7O)[C@@H](O)[C@H](O)[C@H]6O)CC[C@]45C)[C@]3(C)CO)OC[C@H](O)[C@@H]2O)[C@H](O)[C@H](O)[C@H]1O (stereo partly drawn),20.6% [at 19.1 µM],–
COc1cc(-c2cccc(O)c2)cc2c1OCO2,–,35.5 µM (active)
